Reference: PubChem BioAssay AID720664 (National Center for Advancing Translational Sciences (NCATS), 2013)
Results filed as inconclusive are left out. A call without a number means that no potency is given here. Active and inactive are the calls of the source. The call rests on the fitted dose curve; in most records, active means well fitted inhibition curve with a large enough effect; inconclusive means small, poorly fitted or top-dose-only effect; inactive means flat fitted curve, though single readings scatter.

molecular target: Galactokinase (Homo sapiens) (UniProt P51570); test: qHTS for Inhibitors of Human Galactokinase (GALK): SAR round 3; details: ADP detection luminescence, 1 h; series mostly up to 57.5 µM
Source text: Inherited deficiency of galactose-1-phosphate uridyltransferase (GALT) can result in a potentially lethal disorder called Classic Galactosemia (OMIM 230400). Several lines of evidence indicate that an elevated level of galactose-1-phosphate (gal-1-p), the product of galactokinase (GALK), is a major, if not sole, pathogenic mechanism in patients with classic galactosemia. Therefore, finding inhibitors of GALK is a potential novel therapy for this inherent metabolic disease and is the long term goal of this project. Active compounds observed in the qHTS GALK assay (AID: 1868) were cherry picked and re-screened for validation. GALK (provided by Kent Lai) was assayed using ATP and D-(+)-Galactose (Sigma-Aldrich cat# G0750) as substrates. Promega ADP-Glo technology was used to detect the ADP product formed after the kinase reaction. Kinase reactions with and without GALK were used as negative and positive controls together with Protein Tyrosine Phosphatase CD45 inhibitor (EMD Bioscience cat# 540215) which is shown to inhibit GALK activity. Decrease in activity corresponds to inhibition of the enzyme, the desired outcome for this assay. NIH Molecular Libraries Probe Production Network [MLPCN] NIH Chemical Genomics Center [NCGC] Grant: MH085689-01 PI Name: Kent Lai, University of Utah
Three uL/well of ATP-buffer solution (35 uM ATP, 20mM HEPES pH8.0, 5 mM MgCl2, 60 mM NaCl, 1 mM DTT, 0.01% BSA final concentration) was dispensed into 1536-well, assay plates (Greiner, solid white medium-binding plates) with Aurora Discovery BioRAPTR Flying Reagent Dispenser (FRD; Beckton-Dickenson). Compound and control solution (23 nL) was transferred to the assay plate using the Kalypsys 1536-pin tool apparatus. One uL/well GALK-galactose solution (5 nM GALK, 100 uM galactose, 20 mM HEPES pH8.0, 5 mM MgCl2, 60 mM NaCl, 1 mM DTT, 0.01% BSA final concentration) was then added using the FRD yielding a total kinase reaction volume of 4 uL/ well. After 1 hour of room temperature incubation, 4 uL Kinase-Glo Plus reagent was added for a final assay volume of 8 uL/well. Luminescence was detected with the ViewLux plate reader (Perkin Elmer, Waltham, MA) after 2 min incubation using a 1 sec exposure time and 2x binning.

Chain of Galactokinase (Homo sapiens) (P51570 whole entry, looked up): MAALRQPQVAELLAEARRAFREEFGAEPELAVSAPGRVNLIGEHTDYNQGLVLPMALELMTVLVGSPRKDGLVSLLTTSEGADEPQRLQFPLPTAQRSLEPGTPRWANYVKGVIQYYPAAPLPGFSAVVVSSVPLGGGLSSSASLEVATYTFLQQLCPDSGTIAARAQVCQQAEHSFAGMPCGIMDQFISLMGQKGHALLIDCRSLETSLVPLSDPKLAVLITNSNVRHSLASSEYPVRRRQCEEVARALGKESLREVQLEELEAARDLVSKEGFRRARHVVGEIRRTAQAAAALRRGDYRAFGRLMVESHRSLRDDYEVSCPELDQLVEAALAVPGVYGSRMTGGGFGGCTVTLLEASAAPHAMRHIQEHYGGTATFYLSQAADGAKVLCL

Which Potency does the source give for `CC1=C(C(=O)Nc2nncs2)C(c2nn(C)cc2Cl)N=C(Nc2nc3ccccc3o2)N1` (centres undefined) here?
The Potency was 17.2 µM (active).

With `Cn1cc(Cl)c(C2N=C(Nc3nc4ccccc4o3)NC3=C2C(=O)CCC3)n1` (centres undefined) as the molecule, how does the Potency read?
Its Potency is 12.2 µM (active).

How did the Potency turn out when `CC1=C(C(=O)Nc2nccs2)C(c2ccccc2Br)N=C(Nc2nc3ccccc3o2)N1` (centres undefined) was run?
Its Potency is “inactive”.

With `Cc1ccc2nc(NC3=NC(c4[nH]ncc4Cl)C4=C(CCCC4=O)N3)oc2c1` (centres undefined) as the molecule, how does the Potency read?
The Potency was “inactive”.

With `CC(=O)Nc1ncc(S(=O)(=O)N2CCOCC2)s1` as the molecule, how does the Potency read?
The Potency was “inactive”.

Which Potency does the source give for `Cc1cccc2nc(NC3=NC(c4[nH]ncc4Cl)C4=C(CCCC4=O)N3)oc12` (centres undefined) here?
The Potency was “inactive”.

For `Cn1cc(Br)c(C2N=C(Nc3nc4ccccc4o3)NC3=C2C(=O)CCC3)n1` (centres undefined), which Potency is on record?
Its Potency is 9.68 µM (active).

`O=C1CCCC2=C1C(c1[nH]ncc1Cl)N=C(Nc1nc3ccc(F)cc3o1)N2` (centres undefined) was tested. Which Potency did it give?
Its Potency is “inactive”.

`CCCc1ccc(NC(=O)c2ccc3c(c2)NC(=O)CS3)cc1` was tested. Which Potency did it give?
Its Potency is “inactive”.
